# In PubChem BioAssay (NCI):
# This is part of a sample that, as a whole, favours compounds with a hit. Of some 79,000 tested, about 15% had one in any assay. Values without a mark were called inactive. Cut-off read from the data, not from the text of the source: active = growth inhibition above about 70%; inactive = the rest.
# Experiment: NCI Yeast Anticancer Drug Screen. Data for the rad18 strain (AID 177)
# Settings: S. cerevisiae rad18 mutant growth inhibition; at 1.2 µM; hits give high values
# Outline: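 Test articles were incubated with altered yeast defective in DNA damage repair. Results are given as inhibition of growth versus vehicle.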
row,Structure (SMILES),growth inhibition
1,O=CC=C(c1ccccc1)c1ccccc1,20%
2,FC(F)(F)c1nc2nc(Cl)c(Cl)nc2n1CCCN1CCOCC1,-6%
3,BrCC[P+](c1ccccc1)(c1ccccc1)c1ccccc1,-59%
4,N#CSc1ccc(S(N)(=O)=O)cc1,-47%
5,O=[N+]([O-])c1ccc2nc3ccccc3cc2c1,14%
6,O=C(NC(Nc1ccc(F)c(Cl)c1)(C(F)(F)F)C(F)(F)F)C(C(F)(F)F)C(F)(F)F,22%
7,O=C(/C=C\c1ccc(Cl)cc1Cl)c1cccs1,3%
8,O=C(NCCCCNCCCNC(=O)c1cc(-c2ccccc2)nc2ccccc12)c1cc(-c2ccccc2)nc2ccccc12,0%
9,NC(=NCc1ccccc1)N/N=C\c1ccnc2ccccc12,-2%
10,COc1cc(C2C3=C(COC3=O)Oc3cc4c(cc32)OCO4)ccc1O (configuration not stated),2%
11,C#CCCCc1ccccc1,-56%
12,CCc1ccc(NS(=O)(=O)c2ccccc2)c([N+](=O)[O-])c1,2%
13,COc1ccc(C2c3cc4c(cc3OC(C)(O)C2C)OCO4)c(OC)c1 (configuration not stated),1%
14,COC(=O)c1ccc(CCC2=CC(=O)C(Br)=CC2=O)cc1,-25%
15,NNC(=O)CCc1ccc2ccc3ccccc3c2c1,17%
16,Cn1c2ccccc2c(=O)c2cc(NC(=O)CCCCC(=O)Nc3ccc4c(c3)c(=O)c3ccccc3n4C)ccc21,1%
17,CC(CC(C)(C)[N+](C)(C)C)[N+](C)(C)C (configuration not stated),11%
